RecA splice inh: Mtb RecA intein splicing inhibition. inhibition, % (test concentration not listed). 0.75% of 290,000 active. cell-free RecA intein splicing, fluorescence. P9WHJ3; in the data active means inhibition above about 30%;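 further: 0% = vehicle wells and 100% = reference inhibitor control wells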
3CLpro inhibitor: SARS-CoV 3CLpro protease inhibition | 0.14% of 290,000 active | AID 1706 | recombinant SARS-CoV 3CLpro, quenched FRET peptide cleavage | inhibition, % at 6 µM | P0C6X7; in the data active means inhibition above about 12%
CCHF vOTU inh-1: blocks the CCHF virus ovarian tumor domain protease; CCHFV vOTU protease, Pep-AMC fluorescence; inhibition, % at 11.5 µM; 0.55% of 370,000 active; further: 0% = vehicle wells with enzyme and 100% = no enzyme wells
VHR inh abs: inhibitors of human VHR1 phosphatase (DUSP3) | AID 1654 | 0.52% of 290,000 active | inhibition, % at 13.3 µM | recombinant VHR phosphatase, pNPP absorbance; in the data active means inhibition above about 50%
GDH-TPI inh: inhibits GDH-TPI coupling enzymes, artifact for Mtb FBA screen; 1.2% of 360,000 active; GDH-TPI coupled enzyme counterscreen, NADH absorbance; inhibition, % at 4.8 µM; AID 588335;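 further: 0% = DMSO wells and 100% = wells lacking the enzyme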
Mtb FBA inh: inhibits M. tuberculosis FBA enzyme | 2.3% of 360,000 active | inhibition, % at 1 µM | purified M. tuberculosis FBA, fluorescence read-out | P9WQA3; in the data active means inhibition above about 27%;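 further: 0% = vehicle and 100% = reference inhibitor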
Target sequence (P9WQA3 whole entry, looked up): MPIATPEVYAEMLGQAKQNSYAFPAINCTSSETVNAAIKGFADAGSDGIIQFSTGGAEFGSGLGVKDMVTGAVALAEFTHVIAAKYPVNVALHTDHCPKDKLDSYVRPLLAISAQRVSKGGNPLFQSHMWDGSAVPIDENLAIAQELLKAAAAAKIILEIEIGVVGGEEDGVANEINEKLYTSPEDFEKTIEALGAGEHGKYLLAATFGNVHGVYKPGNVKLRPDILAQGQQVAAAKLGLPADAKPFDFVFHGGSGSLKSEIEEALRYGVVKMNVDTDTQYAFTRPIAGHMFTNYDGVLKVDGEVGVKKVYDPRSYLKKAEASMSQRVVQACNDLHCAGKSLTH
CCHF vOTU inh-2: CCHFV vOTU protease inhibition, confirmation; shares compounds with CCHF vOTU inh-1; Recombinant CCHFV vOTU, Pep-AMC fluorescence; inhibition, % at 11.5 µM; 17% of 1,900 active; AID 686976
Active calls of the source: *; . = no result shown; ! = not active in a repeat. Compounds with a hit are over-represented: about 4.7% of the library has one in this group of screens. Unless noted, no stated cut-off is given here; in the data, active means inhibition above about 30%; inactive means the rest.

SMILES	RecA splice inh	3CLpro inhibitor	CCHF vOTU inh-1	VHR inh abs	GDH-TPI inh	Mtb FBA inh	CCHF vOTU inh-2
CCCCC[C@@H]1C=C(C(=O)O)[C@H](c2ccc(Cl)c(Cl)c2)N1S(=O)(=O)c1ccc(C)cc1	.	.	37*	.	-2	-1	21
Cc1cc(NC(=O)c2cc(F)c(F)cc2Cl)no1	1	2	-9	-14	-5	-3	.
Oc1c(N=Nc2nn[nH]n2)ccc2ccccc12	.	.	98*	.	.	-9	84*
Nc1sc2c(c1C(=O)NCCc1ccccc1)CCCC2	.	.	19	.	.	.	.
CC1(Cc2ccc(C(F)(F)F)o2)C(=O)Nc2cc(-c3ccc(F)cc3F)ccc21 (configuration not stated)	.	.	39*	.	-5	-2	-1
CC(C)OC(=O)CSc1nc2cccnc2n1-c1ccc(F)cc1	.	-6	31*	16	-7	-2	-9
Cc1ccc(S(=O)(=O)N2CCCCC2)cc1NC(=O)C1CC1	.	.	-15	.	5	4	.
COc1ccc(S(=O)(=O)n2nc(OC(=O)c3ccc(C)cc3)cc2N)cc1	7	-2	35*	10	4	2	-7
CN1CCS/C1=C\C=C1/SC(=S)N(CC(=O)O)C1=O	.	-6	30*	40	2	-33	13
O=C(COC(=O)c1ccc([N+](=O)[O-])s1)Nc1ccc(Cl)cn1	.	2	41*	1	13	-2	51*
CCCCN(C)C(=O)c1ccc(Nc2nc(C(N)Cc3ccc(C(F)(F)F)cc3)cs2)nc1 (configuration not stated)	.	.	32*	.	8	-2	-9
CC(C)(C)NC(=O)C(CCc1ccccc1)n1c(=O)c(-c2cc3ccccc3[nH]2)nc2ccccc21 (configuration not stated)	.	.	-5	.	.	.	.
COC(=O)c1ccsc1NS(C)(=O)=O	.	.	31*	.	.	.	-19
COc1cc(CNC(=O)Nc2nc(C(N)Cc3ccc(C(F)(F)F)cc3)cs2)cc(OC)c1OC (configuration not stated)	.	.	31*	.	10	0	-19
COc1cc(/C=N/N=C(\N)c2nonc2N)ccc1O	-3	-12	14	20	18	-4	.
C(=N\Nc1nc(-c2ccccc2)cs1)/c1ccco1	12	7	31*	9	9	3	-11
CC1(C)Oc2ccc(C(=O)NCCCN3CCCC3)cc2NC1=O	.	.	9	.	.	.	.
COc1ccccc1C(=O)N1CCCC(C)(C(=O)NS(=O)(=O)C2CC2)C1 (configuration not stated)	.	.	30*	.	-3	0	-18
CCOc1ccc(NC(=O)CN(C)C(=O)Cn2cnc3c2c(=O)n(C)c(=O)n3C)cc1OCC	2	.	-7	.	0	-1	.
CN1OC[C@@H]2CN(C(=O)c3ccc([N+](=O)[O-])cc3)[C@H](c3ccccc3Br)C[C@@H]21	.	.	39*	.	.	.	-16
C#CCNC(=O)C[C@@H]1C[C@@]2(C(=O)OC)CC(C)(C)CC=C2N(CCCCCCCC)C1=O	.	.	31*	.	.	.	8
CCN(CC)C(CNC(=O)CSc1nnnn1-c1c(C)cccc1C)c1ccco1 (configuration not stated)	.	.	19	.	-15	3	.
CCOC(=O)C1CCN(Cc2oc(CO)cc(=O)c2O)CC1	.	-5	41*	-8	-3	-3	-13
O=c1oc2cc(O)c(Cl)cc2c2ccccc12	-4	0	30*	-8	18	5	-7
O=C(O)CCSCC(=O)Nc1c(C(=O)C2CC2)oc2ccccc12	-1	2	6	-1	17	-2	.
C[n+]1c2cc(N)ccc2cc2ccc(N)cc21	.	.	88*	.	5	-28	54*
CCOC(=O)c1c(N)n(Cc2ccc(OC)cc2)c2nc3ccccc3nc12	-38	4	-168	11	.	.	.
Cc1ccc(-n2cccc2/C=C2/C(=N)N3C(=NC2=O)SN=C3S(C)(=O)=O)cc1Cl	.	6	52*	-9	14	0	8
C=CC[C@@H](CC(=O)N[C@H](CO)Cc1ccccc1)C(=O)N[C@H](COC(=O)[C@@H](CC=C)CC(=O)OC(C)(C)C)Cc1c[nH]c2ccccc12	.	.	19	.	4	4	.
